According to PubChem BioAssay (NCI):
Values joined by “and” are separate entries in the source; they are usually repeats but may differ in a detail not shown here. Equal entries are not always repeated. The panel holds about 83,000 compounds, 20% with a hit somewhere; the sample as a whole holds those more often.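 How to read the values: 0–100, growth inhibition (40 = 60% inhibited); 0, no net growth; -100 to 0, cell death (-40 = 40% of starting cells died; -100 = all dead).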 Values without a mark were called inactive. Active and inactive are the calls of the source. Starred links: 1 amine or outer side, 2 acyl side, 3 side chain; linkers in the order of their positions; H or OH if unused. Positions of bridges follow the written chain, without caps; N, C: chain ends. Non-standard residues stand in square brackets, D forms with d. Residues, ends and D or L forms follow the SMILES beside them. Chains are numbered I, II in the order given. Actinocin(9to1) = Cc1c2oc3c(C)ccc(C(=O)[*:1])c3nc-2c(C(=O)[*:2])c(N)c1=O; aThr = C[C@H](O)[C@H](N)C(=O)O; NMeV = CN[C@H](C(=O)O)C(C)C; Sar = CNCC(=O)O

Each compound was assayed on UACC-62 melanoma (assay: NCI-60 one-dose screen, 48 h (100 = growth as untreated, 0 = no growth, -100 = all killed)). Settings: 0.0025 µM.
Method: Growth inhibition of the UACC-62 human tumor cell line is measured as a screen for anti-cancer activity. Cells are grown in 96 well plates and exposed to the test compound for 48 hours. Compounds are tested at a single concentration, which is 10^-5 M for most compounds. The reported endpoint is percent growth (GI% or GIPRCNT), where numbers from 0 - 100% represent growth inhibition, and numbers from -100% - 0 represent cell death. For example, a value of 40 represents 60% growth inhibition. A value of 0 means no net growth occurred over the course of the experiment. A value of -40 indicates 40% of cells at the beginning of the experiment died by the end of the experiment. A value of -100 means all cells are dead at the end of the experiment.
NCI-60 Human Tumor Cell Lines Screen was performed using the standard one-dose NCI protocol, which is described in more detail at https://dtp.cancer.gov/discovery_development/nci-60/default.htm.
Compounds with GIPRCNT values below 10 were considered active. Activity score was based on GIPRCNT using the following formula: […]
Score is 0 for GIPRCNT values of 100 or above, 50 for GIPRCNT values of 0, and 100 for GIPRCNT values of -100.
Work on `Cc1c2oc3c(C)ccc(C(=O)N[C@@H]4C(=O)N[C@H](C(C)C)C(=O)N5CCC[C@H]5C(=O)N(C)CC(=O)N(C)[C@@H](C(C)C)C(=O)O[C@H]4C)c3nc-2c(C(=O)N[C@@H]2C(=O)N[C@H](C(C)C)C(=O)N3CCC[C@H]3C(=O)N(C)CC(=O)N(C)[C@@H](C(C)C)C(=O)O[C@H]2C)c(N)c1=O` (I: [aThr][dV]P[Sar][NMeV] / II: [aThr][dV]P[Sar][NMeV]; ester I:1-I:C, II:1-II:C; linker I:N-II:N via Actinocin(9to1)) yielded a growth of 36.5%.

Same assay, conditions: 10 µM
For `Cc1c2oc3c(C)ccc(C(=O)N[C@@H]4C(=O)N[C@H](C(C)C)C(=O)N5CCC[C@H]5C(=O)N(C)CC(=O)N(C)[C@@H](C(C)C)C(=O)O[C@H]4C)c3nc-2c(C(=O)N[C@@H]2C(=O)N[C@H](C(C)C)C(=O)N3CCC[C@H]3C(=O)N(C)CC(=O)N(C)[C@@H](C(C)C)C(=O)O[C@H]2C)c(N)c1=O` (I: [aThr][dV]P[Sar][NMeV] / II: [aThr][dV]P[Sar][NMeV]; ester I:1-I:C, II:1-II:C; linker I:N-II:N via Actinocin(9to1)), the growth was -74.5% (active).
`O=c1[nH]cc(F)c(=O)[nH]1` was tested, and the growth was 51.9% and 48.4%.
With `CSc1ccc2c(c1)C(N1CCN(C)CC1)Cc1ccccc1S2` (centres undefined) the growth was -69.5% (active).
Compound `CN1CCN(c2ccc3nc(-c4ccc5nc(-c6ccc(O)cc6)[nH]c5c4)[nH]c3c2)CC1` has a growth of 39.5%.
`CN(C)CCC(=O)c1c[nH]c2ccccc12` showed a growth of 113%.
For `BrC/C=C/C[P+](c1ccccc1)(c1ccccc1)c1ccccc1`, the growth was 52.8%.
`N#C/C(=C1C=C/C(=N\O)C(Cl)=C\1)c1ccccc1` gave a growth of 26.2%.
With `Nc1ccc2cc(Br)c3ccccc3c2c1` the growth was 73.8%.
`S=c1[nH]nc(Cc2ccccc2)c(=S)[nH]1` showed a growth of 110%.
With `CCCCCCCCCCCCCCCCCN` the growth was 102%.
With `Cc1cnc(/C=N\NC(N)=S)c2cccc(N)c12` the growth was -15.7% (active).
`Cc1cc(NCCCN(C)C)c2ccc3c(ccc4c(NCCCN(C)C)cc(C)nc43)c2n1` was tested, and the growth was -96.9% (active).
In the case of `COc1cc(C(C)(C)C)cc(OC)c1C(O)(c1c(OC)cc(C(C)(C)C)cc1OC)c1c(OC)cc(C(C)(C)C)cc1OC`, the growth is reported as -86.3% (active).
Work on `O=C(/C(=C/c1ccccc1)CBr)c1ccccc1` yielded a growth of 72.7%.

Same assay, conditions: 25 µM
Compound `O=c1[nH]cc(F)c(=O)[nH]1` has a growth of 39.7%.

Same assay, conditions: 50 µM
Compound `O=c1[nH]cc(F)c(=O)[nH]1` has a growth of 54%.

Same assay, conditions: 100 µM
For `COc1ccc2c(C)cc(N/N=C/c3sccc3C)nc2c1`, the growth was -100% (active).
`Cc1ccc2nc(N/N=C/c3ccc(C)s3)cc(C)c2c1` was tested, and the growth was -99.1% (active) and -100% (active).
